Hit rate of the full screen: of about 400,000 compounds, about 2,100 (0.53%) were called active. Not shown: some 14% with an inconclusive outcome. The rule behind the calls is not given here. The full list was thinned out, with actives kept by preference.
biological target: Ataxin-2 (Homo sapiens) (UniProt Q99700); assay: qHTS for Inhibitors of ATXN expression.; format: functional
Sequence (Q99700 whole entry): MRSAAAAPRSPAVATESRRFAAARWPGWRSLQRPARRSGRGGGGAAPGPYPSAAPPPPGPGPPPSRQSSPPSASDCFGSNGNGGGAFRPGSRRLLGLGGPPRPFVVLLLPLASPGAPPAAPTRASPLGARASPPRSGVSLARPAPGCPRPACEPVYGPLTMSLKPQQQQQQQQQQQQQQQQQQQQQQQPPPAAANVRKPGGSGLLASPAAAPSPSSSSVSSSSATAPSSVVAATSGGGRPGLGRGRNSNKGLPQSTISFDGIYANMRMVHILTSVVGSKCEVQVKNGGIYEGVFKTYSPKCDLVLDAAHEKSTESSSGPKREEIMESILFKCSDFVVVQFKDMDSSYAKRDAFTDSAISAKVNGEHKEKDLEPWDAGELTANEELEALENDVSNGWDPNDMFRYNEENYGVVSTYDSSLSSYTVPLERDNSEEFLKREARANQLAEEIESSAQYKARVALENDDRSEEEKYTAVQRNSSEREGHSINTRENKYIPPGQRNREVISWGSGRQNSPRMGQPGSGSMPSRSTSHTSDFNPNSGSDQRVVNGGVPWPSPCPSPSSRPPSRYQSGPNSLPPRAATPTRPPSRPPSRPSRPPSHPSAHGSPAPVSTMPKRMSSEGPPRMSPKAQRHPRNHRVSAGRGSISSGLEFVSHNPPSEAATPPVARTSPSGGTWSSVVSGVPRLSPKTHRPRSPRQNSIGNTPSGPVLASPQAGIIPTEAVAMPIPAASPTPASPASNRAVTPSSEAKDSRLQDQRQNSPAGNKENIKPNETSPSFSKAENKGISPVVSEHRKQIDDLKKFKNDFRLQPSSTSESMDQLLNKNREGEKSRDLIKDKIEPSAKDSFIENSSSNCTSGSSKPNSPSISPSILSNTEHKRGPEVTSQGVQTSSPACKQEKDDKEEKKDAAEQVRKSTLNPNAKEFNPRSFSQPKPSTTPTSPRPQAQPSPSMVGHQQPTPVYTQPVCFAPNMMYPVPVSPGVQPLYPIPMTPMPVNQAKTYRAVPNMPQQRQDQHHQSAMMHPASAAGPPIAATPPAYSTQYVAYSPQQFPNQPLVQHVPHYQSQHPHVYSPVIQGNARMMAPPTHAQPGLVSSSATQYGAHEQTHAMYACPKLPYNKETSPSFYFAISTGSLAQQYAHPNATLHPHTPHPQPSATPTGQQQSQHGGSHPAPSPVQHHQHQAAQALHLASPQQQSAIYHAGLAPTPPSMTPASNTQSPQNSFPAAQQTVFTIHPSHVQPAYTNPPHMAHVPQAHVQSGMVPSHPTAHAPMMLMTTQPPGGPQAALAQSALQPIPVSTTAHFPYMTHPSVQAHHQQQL

| Structure (SMILES) | Potency |
| --- | --- |
| Cc1ccc(-c2cc(C(=O)NCC3(N(C)C)CCCCC3)c3ccccc3n2)o1 | inactive |
| CCc1ccc(C2=CC(c3cccc(Br)c3)n3nnnc3N2)cc1 (centres undefined) | inactive |
| CCCCCOc1ccc(CSC2=NCCN2)cc1[N+](=O)[O-] | 35.5 µM (active) |
| N=c1c(C(=O)NCc2ccc(F)cc2)cc2c(=O)n3ccccc3nc2n1CC1CCCO1 (centres undefined) | inactive |
| CCN(CC)C(=O)CN1C(=O)c2cccc3cccc1c23 | inactive |
| CCCCc1c(-c2cccc(Br)c2)ncn1CCc1ccccc1OC | 28.2 µM (active) |
| CC1=[N+](C)c2c(ccc3cccnc23)C1(C)C | inactive |
| Cc1ccc2nc(NCC(N)=O)nc(-c3ccccc3)c2c1 | inactive |
| Cc1ccc(CNC(=O)c2sc3nc(-c4ccc(F)cc4)ccc3c2N)cc1 | inactive |
| Cc1ccc(OCCCC(=O)ON=C(N)c2ccccc2C)cc1 | inactive |
| CC1CCN(Cc2c(O)ccc3c2O/C(=C\c2ccco2)C3=O)CC1 | inactive |
| O=C1OCCN1C(=O)[C@H]1[C@H](c2ccccc2)C(c2ccccc2)=NN1c1ccccc1 | inactive |
| CCn1c(=N)c(C(=O)NC2CCCCC2)cc2c(=O)n3cc(C)ccc3nc21 | inactive |
| COc1ccc(-c2ccc(CN3C(CC(C)C)C(=O)N(Cc4cn(CC5CCCCC5)nn4)CCS3(=O)=O)cc2)cn1 (centres undefined) | 10 µM (active) |
| CSc1nc(N2CCOCC2)nc2ccc(C)cc12 | inactive |
| CCC(C)n1c(=N)c(C(=O)NCc2ccco2)cc2c(=O)n3cc(C)ccc3nc21 (centres undefined) | inactive |
| O=S(=O)(CCc1ccncc1)Cc1ccc2c3c(cccc13)CC2 | inactive |
| CC(=O)n1c(/C=N/c2ccccc2)c(O)c2ccccc21 | inactive |
| Cc1ccccc1CNc1ccc(C(CC(N)=O)NC(=O)c2ccc(Br)cc2)cc1[N+](=O)[O-] (centres undefined) | 39.8 µM (active) |
| CCCc1cc(CNC(=O)C2CCC(=O)N(CCc3cccc(F)c3)C2)on1 (centres undefined) | 35.5 µM (active) |
| Cc1nc2ccccc2c(=O)n1/N=C/c1ccc(O)c(O)c1O | inactive |
| COc1ccc(C2C3=C(CC(C)(C)CC3=O)N(C)C3=C2C(=O)CC(C)(C)C3)cc1 | inactive |
| O=C(CSc1nnc(O)n1CCc1ccccc1)NC1CCCC1 | inactive |
| CN(C)c1ccc(C=Cc2cnccn2)cc1 | inactive |
| Cc1c(NC(=O)COC(=O)/C=C/c2cccc(F)c2)c(=O)n(-c2ccccc2)n1C | inactive |
| O=C(CCc1ccccc1)NC(c1cccs1)c1cc(Cl)c2cccnc2c1O (centres undefined) | inactive |
| CN(CC(=O)Nc1ccc(Cl)cc1)C(=O)COc1ncnc2ccccc12 | inactive |
| COc1ccc(C)cc1NC(=O)C1CCCN1S(=O)(=O)c1ccccc1F (centres undefined) | inactive |
| CCN(Cc1ccc(NC(C)=O)cc1)CC1CCCN(CCc2cccc(F)c2)C1 (centres undefined) | inactive |

— ChEMBL document CHEMBL1201862, “PubChem BioAssay data set” (2004)
